Source: PubChem BioAssay
Shiga inhibitor: A qHTS for Small Molecule Inhibitors of Shiga Toxin | Vero cells, Shiga toxin protein synthesis inhibition reporter | inhibition, % at 38.7 µM | 290,000 tested, 9.2% active | AID 2315, 2010; in the data active = inhibition mostly above about 28%, no sharp cut-off; inactive = mostly below about 43%; note: 0% is about no effect
Pf growth 96h: Primary qHTS for delayed death inhibitors of the malarial parasite plastid, 96 hour incubation; P. falciparum luciferase reporter growth, 96 h; Potency, µM (top dose mostly 28.7 µM), inactives show at the top dose activity change, negative = inhibition, actives largely listed as inhibitors; 320,000 tested, 6.9% active; AID 504834, 2011; note: potency is the fitted concentration of half-maximal effect; % is set by controls: 0 for no effect and ±100 for the full control effect
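Plates of compound plus infected erythrocytes (2% hematocrit, 0.05% parasitemia final) incubate 96 hours, 37 C, 5% CO2. Detection reagent added; reduced luminescence from the parasites' luciferase reporter flags inhibition.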
Pf growth 48h: Primary qHTS for delayed death inhibitors of the malarial parasite plastid, 48 hour incubation | P. falciparum luciferase growth in erythrocytes, 48 h | Potency, µM (highest dose often 28.7 µM), inactives show at the top dose activity change, negative = inhibition, actives largely listed as inhibitors | 310,000 tested, 5.9% active; note: potency is the fitted concentration of half-maximal effect; % is set by controls: 0 for no effect and ±100 for the full control effect
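Luciferase-expressing P. falciparum in infected erythrocytes (2% hematocrit, 0.1% parasitemia final) in RPMI 1640/0.5% Albumax were exposed to compound for 48 hours at 37 C, 5% CO2; growth read as luminescence.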
HCV inh: qHTS Assay for Inhibitors of Hepatitis C Virus (HCV). Huh7.5.1 HCVcc-Cre infection, luciferase reporter, 44 h. Potency, µM (titrated, usually from 41.8 µM), for inactives: at the top dose activity change, negative = inhibition, hits mostly inhibitors. 340,000 tested, 3.4% active; note: potency is the fitted concentration of half-maximal effect; % is set by controls: 0 for no effect and ±100 for the full control effect
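Reporter virus HCVcc-Cre (~0.5 moi) infects cells exposed to compound; seeding density 1,000 cells/well with 4 h settling beforehand. Luminescence, 15 sec read, taken 44 h post-infection following a 15 min RT substrate incubation.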
AMA1 RON2 block: qHTS for Inhibitors of AMA1-RON; Towards Development of Antimalarial Drug Lead: Primary Screen. Plasmodium falciparum AMA1 (3D7) - RON2 peptide interaction. AlphaScreen AMA1-biotinylated RON2 peptide binding. Potency, µM (series often up to 58.2 µM), without a hit: top-dose activity change, negative = inhibition, hits mostly inhibitors. 360,000 tested, 0.2% active. AID 720542, 2013;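 note: potency is the fitted concentration of half-maximal effect; 0% = vehicle wells and -100% = peptide control; nearly all actives have a fitted effect of over 45% in size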
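AMA1 (3D7) with his tag at 25 nM final met compounds first, then biotinylated RON2 peptide at 25 nM; detection used donor plus acceptor beads, 10 µg/mL apiece, read by AlphaScreen after 30 min at room temperature.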
CHX counter: Cycloheximide Counterscreen for Small Molecule Inhibitors of Shiga Toxin; cell reporter, cycloheximide protein synthesis inhibition counterscreen; max response, %; 300,000 tested, 12% active; in the data active = max response mostly above about 13%, no sharp cut-off; inactive = mostly below about 14%; note: read at 38.3 µM for the half of the compounds with a filed dose; 0% is about no effect
* marks the source's active call; other numbers are inactive results. A selection: hits, their analogues and other compounds. The true share with any hit is near 21%. Unless noted, calls come from the whole dose curve; as a rule, active = well fitted curve in the direction sought with a large enough effect; inconclusive = small, poorly fitted or top-dose-only effect, or another doubt; inactive = no such curve, though single readings can be large; an effect the other way counts as inactive or inconclusive.

How did O=c1[nH]cc(CCCc2ccccc2)c(=O)[nH]1 do in these assays?
AMA1 RON2 block: 2%

How did COc1ccc(-c2cc(O)cc(O)c2)cc1 do in these assays?
Shiga inhibitor: 50*; Pf growth 48h: 175%; HCV inh: -12%; AMA1 RON2 block: -3%; CHX counter: 33*

Results for CCCCCC(=O)Nc1ccc2oc(-c3cccnc3)nc2c1 ?
Shiga inhibitor: -5; Pf growth 96h: inconclusive; Pf growth 48h: -28%; HCV inh: -18%; AMA1 RON2 block: -3%; CHX counter: 10

How did COC(=O)C[C@@H]1C=C[C@H](NC(=O)c2ccccc2)[C@@H](CO)O1 do in these assays?
AMA1 RON2 block: -4%

Results for COc1ccc([C@H]2N[C@]3(CCCN(Cc4ccc(C(F)(F)F)cc4)C3=O)[C@H]3C(=O)N(Cc4ccccc4)C(=O)[C@@H]23)cc1 ?
AMA1 RON2 block: -5%

What do the screens show for `O=C(CSC(=S)N1CCCCC1)c1ccccc1`?
Shiga inhibitor: 35; Pf growth 96h: 109%; Pf growth 48h: 174%; HCV inh: 2%; AMA1 RON2 block: -7%; CHX counter: 23*

Results for CCOC(=O)C1=CC[C@@H](c2cc(OC)c(OC)c(OC)c2)N(S(=O)(=O)c2ccc(C)cc2)[C@H]1C(=O)OCC ?
HCV inh: 11%; AMA1 RON2 block: -8%

How did C#Cc1ccc(C(=O)Nc2ccc(N3CCC(C)CC3)c(C(N)=O)c2)cc1 do in these assays?
Shiga inhibitor: 2; Pf growth 96h: inconclusive; Pf growth 48h: 1.9µM*; HCV inh: -22%; AMA1 RON2 block: -1%; CHX counter: 7

Results for CCOC(CN=c1nc(N(C)C)ss1)OCC ?
HCV inh: 0%; AMA1 RON2 block: 15%

What do the screens show for `O[C@@H]1CN(Cc2cccs2)[C@@H](c2ccccc2)C[C@H]1n1cc(-c2ccc(F)cc2)nn1`?
AMA1 RON2 block: 1%

What do the screens show for `O=c1cc(O)c2sc(Nc3ccc(Cl)c(F)c3)nc2[nH]1`?
Shiga inhibitor: 4; Pf growth 96h: 5.9µM*; Pf growth 48h: 1.7µM*; HCV inh: inconclusive; AMA1 RON2 block: -13%; CHX counter: -3

Results for O=C(CCS(=O)(=O)c1ccccc1)Nc1ccc2c(c1)OCO2 ?
Shiga inhibitor: 112*; Pf growth 96h: inconclusive; Pf growth 48h: 78%; HCV inh: 19%; AMA1 RON2 block: -17%; CHX counter: 55*

Results for CC(C)CN(C(=O)COC(=O)c1ccccc1SCC(=O)N1CCCC1)C1CCS(=O)(=O)C1 (centres undefined) ?
HCV inh: 16%; AMA1 RON2 block: 10µM*

What do the screens show for `OCCNc1nnc(-c2ccccc2)c(-c2ccccc2)n1`?
HCV inh: -6%; AMA1 RON2 block: -2%

Results for CSc1ccccc1C(=O)N(C)C(c1ccccc1)c1ccccc1 ?
Shiga inhibitor: 4; Pf growth 96h: 10µM*; Pf growth 48h: inconclusive; HCV inh: inconclusive; AMA1 RON2 block: 7%; CHX counter: -1

Results for Cc1ccnc2nc(C(=O)OC(C)C(=O)NCc3ccccc3)nn12 (centres undefined) ?
Pf growth 96h: 9%; Pf growth 48h: -17%; HCV inh: 4%; AMA1 RON2 block: -1%

How did COc1cccc(C(=O)N2CCN(C3CCN(Cc4ccccc4)CC3)CC2)c1OC do in these assays?
Shiga inhibitor: -5; Pf growth 96h: -12%; Pf growth 48h: -7%; HCV inh: 15%; AMA1 RON2 block: -2%; CHX counter: 4

What do the screens show for `COCCC(=O)N1CCC(Oc2ccc(C(=O)NCCn3cccn3)cc2)CC1`?
Shiga inhibitor: -10; Pf growth 96h: inconclusive; Pf growth 48h: -5%; HCV inh: 27%; AMA1 RON2 block: 13%; CHX counter: -2

What do the screens show for `CCN(CC)C(=O)[C@@]1(c2ccccc2)C[C@@H]1CN`?
Pf growth 96h: -4%; Pf growth 48h: -7%

What do the screens show for `CCOc1ccccc1N(CC(=O)Nc1ccccc1)S(=O)(=O)c1ccccc1`?
Shiga inhibitor: -1; Pf growth 96h: 12µM*; Pf growth 48h: inconclusive; HCV inh: -21%; AMA1 RON2 block: 0%; CHX counter: -2

How did N/C(=N/OC(=O)c1ccccc1Cl)c1nonc1N do in these assays?
Shiga inhibitor: 90*; Pf growth 96h: -10%; Pf growth 48h: 57%; HCV inh: 13%; AMA1 RON2 block: -19%; CHX counter: 38*

Results for COC(=O)C1CCN(Cc2cn(Cc3ccccc3)nc2-c2cc3ccccc3o2)CC1 ?
Shiga inhibitor: -5; Pf growth 96h: -4%; Pf growth 48h: 8.3µM*; HCV inh: inconclusive; AMA1 RON2 block: -7%; CHX counter: 0

Results for O=C(NCCc1ccccc1)c1n[nH]c(=O)c2ccccc12 ?
Shiga inhibitor: 26; Pf growth 96h: -27%; Pf growth 48h: 26%; HCV inh: 17%; AMA1 RON2 block: 8%; CHX counter: 27*

What do the screens show for `O=C(N/N=C/c1ccc2cccnc2c1)c1nc2ccccc2c(=O)[nH]1`?
Shiga inhibitor: 35*; Pf growth 96h: 41%; Pf growth 48h: 46%; HCV inh: 14%; AMA1 RON2 block: -12%; CHX counter: 30*

Results for COC(=O)N1C(=O)[C@@](Cc2ccccc2)(c2ccccc2)N1C(=O)OC ?
Shiga inhibitor: 9; Pf growth 96h: inconclusive; Pf growth 48h: -7%; HCV inh: 22%; AMA1 RON2 block: -5%; CHX counter: 12*

Results for CCc1ccc(Nc2cc(=O)n(C3CCCCC3)c(=O)[nH]2)cc1 ?
Shiga inhibitor: 87*; Pf growth 96h: -9%; Pf growth 48h: 0.15µM*; HCV inh: inconclusive; AMA1 RON2 block: 14%; CHX counter: 30*

Results for COc1cccc(-c2nc(CS(=O)(=O)CC(=O)NC3CCCCC3C)c(C)o2)c1 (centres undefined) ?
Shiga inhibitor: 2; Pf growth 96h: inconclusive; Pf growth 48h: inconclusive; HCV inh: -12%; AMA1 RON2 block: 10%; CHX counter: -5

How did CC(C)C(NC(=O)c1ccc(C(C)(C)C)cc1)C(=O)N1CCCC1 (centres undefined) do in these assays?
Shiga inhibitor: 12; Pf growth 96h: inconclusive; Pf growth 48h: inconclusive; HCV inh: -10%; AMA1 RON2 block: 4%; CHX counter: 10
